Measured values reported in PubChem BioAssay AID504834 (National Center for Advancing Translational Sciences (NCATS), 2011).
The whole screen tested about 320,000 compounds, of which about 22,000 (6.9%) were called active. Where a call stands in place of a potency, no number is given. About 27% were inconclusive and are not listed. The call rests on the fitted dose curve; in most records, active means well fitted inhibition curve with a large enough effect; inconclusive means small, poorly fitted or top-dose-only effect, or another doubt; inactive means no such curve, though single readings can be large or run the other way. The full list was thinned out, with actives kept by preference.

Test: Primary qHTS for delayed death inhibitors of the malarial parasite plastid, 96 hour incubation
Conditions: P. falciparum luciferase reporter growth; series mostly up to 28.7 µM
Outline: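 Readout is luminescence from an integrated firefly luciferase in P. falciparum. Red cells, 2% hematocrit and 0.05% parasitemia final, were cultured with compound through two parasite generations (96 hours) at 37 C, 5% CO2.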
Potency means the concentration at half of the fitted maximal effect.

SMILES	Potency
CC(OC(=O)c1cc2ccccc2o1)C(=O)Nc1ccc(N2CCOCC2)cc1 (stereo not drawn)	inactive
CCC(C)C(=O)Nc1ccccc1N1CCN(c2ccc(F)cc2)CC1 (stereo not drawn)	inactive
NS(=O)(=O)c1ccc(CCNC(=O)c2nc(CS(=O)(=O)c3ccc(Cl)cc3)no2)cc1	inactive
CCC(=O)N1CCCc2ccccc21	inactive
Clc1ccc2nc3c(c(-c4ccccc4)c2c1)CNCC3	13.1 µM (active)
CC(=O)Nc1ccc(C(=O)Nc2nc(-c3cc(C)n(Cc4ccccc4)c3C)cs2)cc1	4.15 µM (active)
Cc1ccc(CNS(=O)(=O)CCNC(=O)c2ccccc2)cc1	inactive
CCCNC(=O)c1c(N)n(-c2ccc(S(N)(=O)=O)cc2)c2nc3ccccc3nc12	inactive
Cc1ccc(NC(=O)NNC(=O)c2sccc2-n2cccc2)cc1	inactive
O=C(O)CCCn1cc(NC(=O)COc2cccc(Cl)c2)cn1	14.7 µM (active)
CCc1cccc(C)c1NS(=O)(=O)c1cc(Br)cnc1N	inactive
CCOC(=O)C(C)Sc1nc2ccccc2c(=O)n1CC1CCCCC1 (stereo not drawn)	11.7 µM (active)
CCc1ccc(C(=O)N2CCN(S(=O)(=O)c3sc(C(=O)O)c(C)c3C(=O)O)CC2)cc1	inactive
O=C(CNC(=O)C12CC3CC(CC(C3)C1)C2)OCC(=O)N1CCCCC1	inactive
O=C(NCCc1nnc2ccc(SCC(=O)N3CCOCC3)nn12)c1ccccc1	inactive
CSCCC(NC(=O)c1ccccc1)C(=O)N1CCCCCCC1 (stereo not drawn)	inactive
CC(C)Nc1nnc(SC(C)C(=O)N(C)C2CCCCC2)s1 (stereo not drawn)	inactive
CC1CCN(CC(=O)Nc2nccs2)CC1	inactive
CCCNC(=O)C(=O)Nc1cc2c3c(c1)CCC(=O)N3CCC2	inactive
CCC(C)NC(=O)CSC1=Nc2ccccc2C2=NC(CCC(=O)NCc3ccco3)C(=O)N12 (stereo not drawn)	inactive
NC(=O)CSc1nnc(NC(=O)c2ccc(Br)o2)s1	inactive
OCC(CO)NC1C[C@](O)(CO)[C@@H](O)[C@H](O)[C@H]1O (stereo partly drawn)	inactive
Cc1cc(=O)oc2cc(NC(=O)C(C)Oc3ccccc3)ccc12 (stereo not drawn)	inactive
O=C(COC(=O)c1ccccn1)NNC(=O)c1ccc([N+](=O)[O-])cc1	inactive
COc1ccc(Cl)cc1S(=O)(=O)N1CCC(O)(c2ccc(Cl)cc2)CC1	inactive
CCCCCc1ccc(-c2cn(Cc3ccc4ccccc4c3)nn2)cc1	inactive

SMILES	Potency
Cc1cc2cc(CNC(=O)c3cccs3)ccc2[nH]1	inactive
Cc1cccc(NC(=O)N2CCCCCC2)c1C	inactive
COc1ccc(C(=O)Nc2ccc3nc(N4CCCCC4)cc(C)c3c2)cc1OC	11.7 µM (active)
CCOC(=O)c1c(C)[nH]c(C)c1S(=O)(=O)NCCCc1ccco1	inactive
C=CC1C(OC2OC(CO)C(O)C(O)C2O)OC=C(C(=O)OC)C1CC1CC(=O)CC(CC(=O)CCc2ccc(O)cc2)O1 (stereo not drawn)	5.22 µM (active)
COc1ccc(OCC(=O)Nc2ccc(NC(=O)c3ccco3)c(C)c2)cc1	inactive
O=C(Nc1ccc(OCC(=O)N2CCOCC2)cc1)c1cc(F)c(F)cc1Cl	inactive
COc1nc(OC)nc(N(C)CCO)n1	inactive
O=C(CNC(=O)c1ccc(Br)o1)NCC1CCCO1 (stereo not drawn)	inactive
COc1cccc(C(=O)Nc2nnc(S(=O)(=O)N(C)c3ccccc3)s2)c1	inactive
CC1CCC(N2CC(=O)N(Cc3ccc4c(c3)OCO4)C(c3ccc(F)cc3)C2=O)CC1 (stereo not drawn)	9.28 µM (active)
CCO[C@@H]1OC(C(=O)N2CCOCC2)=C[C@H](C)[C@H]1CCCO	inactive
O=C1CN(C(=O)COC(=O)c2cnc(Cl)c(Cl)c2)c2ccccc2N1	inactive
Cc1ccc(S(=O)(=O)N(CC(=O)Nc2cccc([N+](=O)[O-])c2)Cc2ccc(Cl)cc2)cc1	inactive
CCSc1nc2c(c(=O)[nH]1)C(c1cccnc1)C(C(=O)OC(C)C)=C(C)N2 (stereo not drawn)	1.31 µM (active)
O=C1C=C(c2cccc(Cl)c2O)C[C@@H](c2ccc(F)cc2)C1	4.65 µM (active)
C=CC[n+]1c(-c2ccc(C)cc2)csc1NNC(=O)Nc1ccccc1	7.38 µM (active)
Cc1ccc(S(=O)(=O)/N=C(\N)c2ccc(F)cc2)cc1	inactive
Cc1ccc(-c2nnc(SCC(=O)N/N=C/c3cccs3)n2-c2ccc(C)cc2)cc1	13.1 µM (active)
O=C(CCNC(=O)c1ccccc1)Nc1nc2ccccc2s1	inactive
CCOc1ccc(C(CCc2ccccc2)NC(=O)c2ccc(OC)c(OC)c2)cc1OCC (stereo not drawn)	0.233 µM (active)
COc1ccc(CNC(=O)c2cc(C(=O)C3CC3)c[nH]2)cc1	inactive
CC1CCCCN1C(=O)Cn1c(=O)oc2cc(S(=O)(=O)N3CCCCC3)ccc21 (stereo not drawn)	inactive
COc1ccc(S(=O)(=O)NCC(=O)NCc2cc(=O)n(C)c(=O)n2C)cc1F	inactive
COCC1CCN(C(=O)CCc2nnc(C3(c4ccc(Cl)cc4)CCC3)o2)C1 (stereo not drawn)	inactive
CCN(CC)C(=O)CC1(c2ccccc2OC)CCOC(C(C)C)C1 (stereo not drawn)	11.7 µM (active)

SMILES	Potency
CN(Cc1ccccc1)C(=O)c1ccc(NC2=NC3CS(=O)(=O)CC3S2)cc1 (stereo not drawn)	inactive
CC(NC(=O)COc1ccc(-c2ccccc2)cc1)C1CCCO1 (stereo not drawn)	inactive
O=C(NCCC1CCCCN1S(=O)(=O)c1ccc(F)cc1)C(=O)NC1CC1 (stereo not drawn)	inactive
C=CCOc1ccc(/C=C/C(=O)OCC(=O)NC(C)c2ccc(F)cc2)cc1 (stereo not drawn)	inactive
CCCn1c(C(O)c2ccc(OCC)cc2)nc2ccccc21 (stereo not drawn)	inactive
CSCCC(NC(=O)COc1ccccc1)C(=O)OCCOc1ccc(F)cc1 (stereo not drawn)	inactive
O=C(Nc1cccc2ncccc12)c1ccc(-c2ccc(Cl)cc2Cl)o1	inactive
COc1cc(SC)ccc1C(=O)NCCOc1ccccc1Cl	0.738 µM (active)
Cc1ccc2c(c1)N(CC(=O)N1CCOCC1)C(=O)CO2	inactive
Cc1ccc(S(=O)(=O)CC(=O)Nc2sc(C)c(C)c2C(N)=O)cc1	inactive
COc1cccc(CN(C)CC(=O)Nc2sc3c(c2C#N)CCC3)c1	inactive
CCOC(=O)c1[nH]c2c(c1-c1ccccc1)C(=O)CC(c1ccc(Cl)cc1)C2 (stereo not drawn)	9.28 µM (active)
O=C(COC(=O)c1ncc(Cl)c(Cl)c1Cl)NCc1cccs1	inactive
CCN(C(=O)c1cc([N+](=O)[O-])ccc1NCc1cccnc1)c1ccccc1	inactive
NS(=O)(=O)c1ccc(CCNC(=O)CNC(=O)Cc2ccccc2)cc1	inactive
COc1cc(C(=O)NNC(=O)CN2C(=O)NC3(CCCC3)C2=O)cc(OC)c1OC	inactive
CC1(C)CC(=O)C=C(N2CCCC2)C1	inactive
C=CCn1c(SCC(=O)c2ccc(Br)cc2)nnc1C(C)NC(=O)Cc1ccc(OC)cc1 (stereo not drawn)	inactive
CCC(C(=O)NC1CCCCC1)N(C(=O)c1snc(C(N)=O)c1N)c1ccc(OC)cc1OC (stereo not drawn)	inactive
O=S(=O)(O)c1nc2ccccc2n1Cc1ccc(Cl)cc1Cl	inactive
Cc1ccc(-n2cc(CN(C)Cc3nccn3C)c(-c3cccc(C)c3)n2)cc1	3.7 µM (active)
N#Cc1cccc(CN2CCC(=O)N([C@H](CO)c3ccccc3)CC2)c1	inactive
O=C(c1c(F)cccc1Cl)N1CCN(c2ccccn2)CC1	inactive
Cc1cccc(-c2nc(Nc3ccc(O)cc3)c3ccccc3n2)c1	inactive
Cc1ccc2c(c1)C(c1ccccc1)N(C(=O)c1ccc(F)cc1)CC(=O)N2 (stereo not drawn)	inactive
CCSc1nc2sc3c(c2c(=O)n1-c1ccc(C)cc1)CCN(C)C3	0.928 µM (active)

SMILES	Potency
COc1cc2c(C(=O)O)c(C)n(C)c2c2ccccc12	inactive
O=C(NCC1CCCO1)c1cc2c(s1)CCCC2 (stereo not drawn)	inactive
CCOC(=O)N1CCN(CC(=O)Nc2ccc(F)cc2)CC1	inactive
COc1cccc(C(=O)OCC(=O)c2[nH]c(C)c(C(C)=O)c2C)c1	inactive
Cc1ccc(-c2nn(-c3ccccc3)cc2C(=O)NC2CCC(O)CC2)cc1 (stereo not drawn)	inactive
CCOc1ccc(C(C)=O)cc1COC(=O)CNC(=O)c1cccs1	inactive
O=C(O)c1cccc2c1C(=O)N(C1CCCC1)C2	inactive
COc1ccc(C(=O)NC(C)Cn2nc(C)cc2C)cc1OC1CCN(C(C)=O)CC1 (stereo not drawn)	inactive
COc1ccc(N2CCN(Cc3cc(=O)oc4ccc5ccccc5c34)CC2)cc1	inactive
Cc1cc(C)c(C#N)c(Nc2cccc(Br)c2)n1	inactive
CCCOc1cccc(C(=O)Nc2nnn(CCC)n2)c1	4.65 µM (active)
O=C(CSc1ccc(C(F)(F)F)cc1[N+](=O)[O-])NCCOc1ccccc1	13.1 µM (active)
CCn1c(SCC(=O)N/N=C/c2ccccc2OCC(=O)O)nnc1-c1ccc(C(C)(C)C)cc1	inactive
CCC(=O)c1ccc(OCC(=O)OCC(=O)NC2CCCCCC2)cc1	inactive
Cc1ccc(C(CNC(=O)Nc2ccccc2)N2CCN(C)CC2)cc1 (stereo not drawn)	inactive
Cc1ccc(C2SCC(=O)N2c2ccccc2)cc1 (stereo not drawn)	inactive
Cc1occc1C(=O)NC1CCCN(Cc2ccc(CC(C)C)cc2)C1 (stereo not drawn)	inactive
CCc1ccccc1NC(=O)Cc1cn(C)c2ccccc12	13.1 µM (active)
Cc1cc(=O)[nH]c2nnnn12	inactive
CCCCc1nc(SCC(=O)Nc2nnc(C(C)C)s2)n[nH]1	inactive
COc1cccc(/C=N/Nc2ccc(Cl)nn2)c1	inactive
COc1ccccc1OCCNC(=O)CCNC(=O)c1ccccc1Cl	inactive
O=C(c1ccc(S(=O)(=O)N2CCCC2)cc1)N1CCN(c2ccccc2F)CC1	4.65 µM (active)
COC(=O)c1ccc2c(C(C)(C)O)c(C(C)(C)O)[nH]c2c1	inactive
Cc1ccccc1CNC(=O)CCC(=O)N1Cc2ccccc2Oc2ncccc21	11.7 µM (active)
